Reference: PubChem BioAssay AID1210 (NMMLSC, 2008)

target: Estrogen receptor beta (Homo sapiens) (UniProt Q92731); test: ERbeta ligand binders by competition, primary screen, cell-based, Cos7 ERbeta-GFP, flow cytometry (AID 1210); conditions: fluorescent estrogen binding, at 10 µM, stronger effect = higher value;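 note: 0% = DMSO vehicle wells and 100% = complete loss of labeled estradiol signal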
Sequence (Q92731 whole entry, looked up): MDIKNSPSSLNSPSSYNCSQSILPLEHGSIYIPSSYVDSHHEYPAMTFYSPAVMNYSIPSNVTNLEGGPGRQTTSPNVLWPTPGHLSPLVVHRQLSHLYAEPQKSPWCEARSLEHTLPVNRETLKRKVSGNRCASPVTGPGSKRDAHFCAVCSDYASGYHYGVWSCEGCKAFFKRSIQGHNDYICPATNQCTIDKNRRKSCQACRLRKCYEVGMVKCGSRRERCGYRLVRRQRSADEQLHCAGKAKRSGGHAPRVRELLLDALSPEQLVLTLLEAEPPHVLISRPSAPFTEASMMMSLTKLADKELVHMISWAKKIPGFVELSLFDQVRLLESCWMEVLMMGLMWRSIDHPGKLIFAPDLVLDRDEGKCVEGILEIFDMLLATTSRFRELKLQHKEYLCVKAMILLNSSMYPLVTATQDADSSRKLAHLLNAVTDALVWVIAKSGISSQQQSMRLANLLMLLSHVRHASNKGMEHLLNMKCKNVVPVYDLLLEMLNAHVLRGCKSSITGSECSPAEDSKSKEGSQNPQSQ

inhibition, inactive:
CCCCNS(=O)(=O)c1ccc(NC(=O)C(Sc2ccccc2)c2ccccc2)cc1 (stereo unspecified) 41%
O=C(Nc1ccccc1N1CCOCC1)c1cc(-c2ccco2)nc2ccccc12 56%
COc1ccc(NC(=O)C(NC(=O)c2ccc(=O)[nH]c2)c2ccc(C)cc2)cc1 (stereo unspecified) 52%
Cc1oc2cc(O)ccc2c(=O)c1Oc1ccccc1 22%
O=C(CSc1nnc(SCC(=O)c2ccco2)s1)c1ccco1 56%
Cc1occc1C(=O)NCc1cccc(CNC(=O)c2ccoc2C)c1 2%
Cc1ccc(C)c(/C(O)=C2/C(=O)C(=O)N(CCN3CCOCC3)C2c2ccco2)c1 (stereo unspecified) 23%
Cc1ccccc1Nc1nnc(SCC(=O)NCc2ccco2)s1 26%
Oc1ccc(/C=N/n2c(-c3ccco3)csc2=Nc2cccnc2)c(O)c1 20%
COc1ccc2nc3oc(C(=O)N4CCN(c5cccc(C(F)(F)F)c5)CC4)cc3cc2c1 24%
COCCCn1c(Cc2csc(Nc3cccc(Cl)c3)n2)nnc1SCC(=O)OC1CCCCC1 11%
O=C1c2ccccc2NC(c2cccnc2)N1c1ccccc1F (stereo unspecified) 63%
Cc1cc(C)c(S(=O)(=O)/N=C2\C=CC(=O)C(Cl)=C2)c(C)c1 0%
COCCOC(=O)c1[nH]c2c(c1C)C(=O)CC(c1ccco1)C2 (stereo unspecified) 35%
CC1=C(SCCC#N)S/C(=C2\SC(C)=C(SCCC#N)S2)S1 49%
CCn1c(SCC(=O)Nc2cccc(F)c2)nnc1-c1cc2cc(Br)ccc2o1 39%
